# Pf growth 96h: Primary qHTS for delayed death inhibitors of the malarial parasite plastid, 96 hour incubation | P. falciparum luciferase reporter growth, 96 h | Potency, µM (top dose mostly 28.7 µM), without a hit: top-dose activity change, negative = inhibition, hits mostly inhibitors | actives 6.9% (n = 320,000); note: potency is the fitted concentration of half-maximal effect; % is set by controls: 0 for no effect and ±100 for the full control effect
#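 Erythrocytes infected with luciferase-expressing P. falciparum were dispensed at 2% hematocrit and 0.05% parasitemia (final), then incubated with compounds 96 hours at 37 C in 5% CO2. Luminescence after detection reagent addition reported growth.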
# Pf growth 48h: Primary qHTS for delayed death inhibitors of the malarial parasite plastid, 48 hour incubation; P. falciparum luciferase growth in erythrocytes, 48 h; Potency, µM (series often up to 28.7 µM), for the others: at the highest dose activity change, negative = inhibition, usual class: inhibitors; actives 5.9% (n = 310,000); note: potency is the fitted concentration of half-maximal effect; % is set by controls: 0 for no effect and ±100 for the full control effect
#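 Compounds are pin-transferred into medium, infected erythrocytes (2% hematocrit, 0.1% parasitemia final) are added, and plates sit one parasite generation at 37 C in 5% CO2. Detection reagent is then added and luminescence measured.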
# Shiga toxin inh: A qHTS for Small Molecule Inhibitors of Shiga Toxin | Vero cells, Shiga toxin protein synthesis inhibition reporter | inhibition, % at 38.7 µM | actives 9.2% (n = 290,000); in the data active = inhibition mostly above about 28%, no sharp cut-off; inactive = mostly below about 43%; note: 0% is about no effect
# Cycloheximide cs: Cycloheximide Counterscreen for Small Molecule Inhibitors of Shiga Toxin. max response, %. actives 12% (n = 300,000). AID 2314, 2010. cell reporter, cycloheximide protein synthesis inhibition counterscreen; in the data active = max response mostly above about 13%, no sharp cut-off; inactive = mostly below about 14%; note: read at 38.3 µM for the half of the compounds with a filed dose; 0% is about no effect
# HCV inhibitor: qHTS Assay for Inhibitors of Hepatitis C Virus (HCV) | Huh7.5.1 HCVcc-Cre infection, luciferase reporter, 44 h | Potency, µM (titrated, usually from 41.8 µM), inactives show at the highest dose activity change, negative = inhibition, most hits filed as inhibitors | actives 3.4% (n = 340,000); note: potency is the fitted concentration of half-maximal effect; % is set by controls: 0 for no effect and ±100 for the full control effect
#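 Compounds are dispensed onto cells plated 4 h earlier at 1,000 per well, with HCVcc-Cre virus (about 0.5 moi) added next. Following 44 h of culture, luminescent signal is measured for 15 sec after 15 min with substrate at room temperature.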
# HCMV antiviral: qHTS Assay for inhibitors of the human cytomegalovirus (HCMV); actives 4.5% (n = 410,000); HFF cells, HCMV-luciferase reporter, 72 h; active compounds read low; AID 1259415, 2018; activity change, negative = inhibition, % at 57.5 µM; in the data active = activity change below about -60%; inconclusive = no clear call, values can overlap the other calls; inactive = above about -39%; note: % is set by controls: 0 for no effect and ±100 for the full control effect
#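 After 16 h attachment at 37C, HFF cells received test compound and HCMV-luciferase (1 PFU/cell); reporter luminescence read 72 h later, data normalized against buffer-only and known inhibitor Salinomycin.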
# Starred values were filed as active, the others as inactive; i = inactive; ? = inconclusive; . = not tested or not shown; + = active, no number. Only some compounds are listed: those with a hit (about 21% of all), similar ones and a draw of the others. Unless noted, calls come from the whole dose curve; as a rule, active = well fitted inhibition curve with a large enough effect; inconclusive = small, poorly fitted or top-dose-only effect, or another doubt; inactive = no such curve, though single readings can be large or run the other way.
SMILES,Pf growth 96h,Pf growth 48h,Shiga toxin inh,Cycloheximide cs,HCV inhibitor,HCMV antiviral
COc1ccc(N2CC(C(=O)Nc3nnc(SCc4ccccn4)s3)CC2=O)cc1 (stereo not given),?,-23.1%,-2.1,19.8*,14.0%,?
CCC(C(=O)NCCCN1CCN(CCCNC(=O)C(CC)c2ccccc2)CC1)c1ccccc1 (stereo not given),56.9%,?,1.7,0.6,?,-9.3
COc1cc(NC(=O)c2ccccc2-n2cnnn2)cc(OC)c1,19.7%,-13.3%,.,.,-11.1%,5.7
CCNc1nc(NC(N)=S)nc(NC(C)(C)C)n1,17.4%,-13.1%,-18.9,-1.7,?,-36.4
COc1ccc(-c2nnc3n2-c2ccccc2SC3)cc1OC,?,-18.7%,9.0,-2.8,5.6%,12.3
Cc1cc(C(C)(C)C)cc(C)c1C(=O)O,30.5%,23.6%,-2.8,0.6,3.2%,-5.8
CCOC(=O)c1ccc(NS(=O)(=O)c2ccc3[nH]c4c(c3c2)CCCCC4)cc1,.,.,.,.,.,-13.6
CCOc1ccc2nc(NC(=O)CS(=O)(=O)c3ccccc3)sc2c1,5.22µM*,39.2%,+,25.8*,-10.6%,-10.3
CC(C)(C)c1ccc(S(=O)(=O)NC(=O)C2(C)CCN2C(=O)CC2CCCCC2)cc1 (stereo not given),.,.,.,.,.,-10.0
COc1cc(CNC(=O)OC2CC3CC2[C@H]2CCCCN2C3=O)cc(OC)c1 (stereo not given in full),.,.,.,.,.,-25.2
Cn1cccc1C(=O)NCc1ccc(Cl)cc1,39.5%,6.0%,-5.3,10.5,10.7%,-7.8
CN(C)/N=C/c1ccc(N2CCOCC2)cc1,?,469.7%,45.2,23.2*,6.3%,75.9
Cc1nnsc1C(=O)Oc1ccc(C#N)cc1,.,.,.,.,.,0.2
COc1ccc(C2C(C(=O)Nc3cc(OC)c(OC)c(OC)c3)c3ccccc3C(=O)N2C)cc1OC (stereo not given),51.3%,11.7µM*,-12.2,-1.4,13.7%,?
Cn1cnc([N+](=O)[O-])c1Sc1nc(N)nc2c1ncn2C1CC(O)C(CO)O1 (stereo not given),.,.,.,.,?,-82.2*
CC1(C)C[C@H]2C3=CCC4[C@@]5(C)CC[C@H](O[C@@H]6O[C@H](C(=O)O)[C@@H](O)[C@H](O)[C@H]6O)[C@@](C)(CO)C5CC[C@@]4(C)[C@]3(C)C[C@H](O)[C@@]2(CO)[C@@H](O)[C@@H]1O (stereo not given in full),.,.,.,.,3.0%,1.5
CCc1ccc(-n2nc(C)c3c(C(=O)Nc4ccc(Cl)cc4)cc(C)nc32)cc1,.,.,.,.,.,11.9
COC(=O)c1cccn(CC(=O)c2ccc(Cl)cc2Cl)c1=O,34.3%,?,18.8,8.7,31.6%,32.4
O=C(Cc1ccccc1F)Nc1cccc2cccnc12,27.0%,43.3%,29.2*,24.2*,-1.5%,112.7
Cc1ccc(S(=O)(=O)n2nc(-c3ccccc3)nc2NCc2ccc(Cl)cc2)cc1,.,.,.,.,.,14.9
Cc1c(COc2ccc3ccccc3c2)nnn1CC(=O)NS(=O)(=O)c1ccccc1C(F)(F)F,.,.,.,.,.,-12.9
Cc1cccc(C)c1OCC(O)Cn1c2ccccc2c2ccccc21 (stereo not given),30.6%,10.4µM*,-6.0,-4.8,?,-16.4
CCN1CCN(c2nc(-c3cccnc3)nc3ccccc23)CC1,.,?,4.3,-3.5,?,-1.3
O=C1CN(C(=O)c2c(F)cccc2Cl)C(c2ccc(F)cc2)c2cc(Br)ccc2N1 (stereo not given),.,.,.,.,.,-36.9
CCCSc1nsc(NC(=O)CCC)n1,3.7µM*,i,104.4*,36.6*,-5.8%,-103.5*
SMILES,Pf growth 96h,Pf growth 48h,Shiga toxin inh,Cycloheximide cs,HCV inhibitor,HCMV antiviral
Cn1c(=O)c(C(=O)NNC(=O)c2ccccc2Br)c(O)c2ccccc21,2.08µM*,6.5%,-14.0,-2.1,-3.9%,?
COc1ccc(C(=O)NCCc2c[nH]c3ccccc23)cc1[N+](=O)[O-],13.1µM*,0.0%,3.1,7.4*,-24.5%,43.7
N#C/C(=C(/O)CCl)c1nc2ccccc2[nH]1,10.4µM*,?,-3.4,6.7,?,-70.0*
Cc1ccc(CSCC(=O)N2CCOCC2)cc1,-2.2%,.,33.7,20.1*,2.1%,20.5
O=C(COc1cccc2cccnc12)Nc1ccccc1,-9.9%,118.5%,56.0,34.3*,5.4%,?
COc1ccccc1OCc1ccc(C(=O)c2ccccc2)cc1,45.0%,11.4%,.,23.2*,-0.8%,55.1
CC(C)CCN1CCN(Cc2ccc(N3CCNC3=O)cc2)CC1CCO (stereo not given),?,-17.2%,33.3,-1.6,27.3%,21.1
CC(c1ccccc1)n1c(SCC(=O)N2CC(=O)Nc3ccccc32)nc2ccccc2c1=O (stereo not given),5.22µM*,13.1µM*,-12.4,-7.4,?,-81.4*
N#Cc1ccccc1COC(=O)c1ccc(Br)o1,55.0%,-3.1%,54.7,26.0*,1.7%,-35.1
Cc1csc(SCC(=O)Nc2nc(-c3ccccc3)cs2)n1,77.1%,38.1%,27.1,13.2*,14.2%,195.7
COc1ccc(C(C(=O)NC2CCCCC2)N(Cc2ccco2)C(=O)c2snc(C(N)=O)c2N)cc1 (stereo not given),?,?,-9.8,-6.5,?,-10.2
O=C(OCCCN1CCCCC1)c1ccc(O)cc1,2.62µM*,25.2%,-12.2,0.9,0.1%,16.0
COc1ccc(C(=O)Nc2cccc(C(=O)NCc3ccco3)c2)cc1,9.3%,35.7%,20.8,12.1*,?,-28.7
COc1ccc(NC(=O)CSc2nc3c(oc4ccccc43)c(=O)n2-c2ccccc2)cc1OC,.,.,.,.,.,-22.0
Cc1cc(=O)n2c3ccccc3n(CC(O)CN3CCC(C)CC3)c2c1C#N (stereo not given),?,?,-10.5,-3.0,?,-31.9
OC1CCN(C(=S)Nc2ccc(Oc3ccccc3)cc2)CC1,0.2%,-0.7%,8.6,12.5,-25.0%,0.0
NC(=O)c1c(NC(=O)c2ccncc2)sc2c1CCCC2,0.0%,47.6%,94.6*,22.2*,12.6µM*,9.6
CCOC(=O)CN1C(=O)CCSc2ccc(Cl)cc21,?,0.8%,-7.8,-0.9,-9.4%,2.2
COCCc1nc2ccc(C(=O)N(C)Cc3cccc(-n4cccn4)c3)cc2o1,?,-0.2%,81.7*,62.4*,-21.3%,31.4
CCc1cc(=O)oc2cc(C)c(CN3CCCC(C)C3)c(O)c12 (stereo not given),?,2.08µM*,-12.0,1.1,?,54.0
Cc1cc(C)nc(NS(=O)(=O)c2ccc(NC(=S)NC(=O)c3ccco3)cc2)n1,380.1%,-9.6%,-7.9,-1.1,10.0%,-6.1
Cc1ccc(-n2c(C)nc3ccccc3c2=O)c(C)c1,?,1.4%,-4.2,-1.3,?,-6.4
